{"source": "the supplement of paper PMC4466140", "assay_in_all_cases": "SPOT peptide array binding signal intensity (averaged, normalized) (arbitrary units (background-subtracted, floor 0; scale differs between SH3 domains)); higher = stronger binding of the SH3 domain to the peptide", "key": {"AgAbp1": {"target": "AgAbp1", "experimental": "(§1)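 GST-tagged SH3 domains from S. cerevisiae (Sc), A. gossypii (Ag), C. albicans (Ca) and S. pombe (Sp) were incubated at 10 ug/ml overnight at 4 C on cellulose SPOT membranes carrying 292 synthetic 15-mer peptides mined from the S. cerevisiae proteome (cysteines replaced by serines). Binding was detected with anti-GST antibody, HRP secondary and chemiluminescence, quantified with Genespotter, and reported as normalized spot intensities averaged over biological replicates.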"}, "AgBbc1": {"target": "AgBbc1", "experimental": "as §1"}, "AgBem1-D1": {"target": "AgBem1-D1", "experimental": "as §1"}, "AgBzz1-D1": {"target": "AgBzz1-D1", "experimental": "as §1"}, "AgBzz1-D2": {"target": "AgBzz1-D2", "experimental": "as §1"}, "AgCyk3": {"target": "AgCyk3", "experimental": "as §1"}, "AgFus1": {"target": "AgFus1", "experimental": "as §1"}, "AgHof1": {"target": "AgHof1", "experimental": "as §1"}, "AgHse1": {"target": "AgHse1", "experimental": "as §1"}, "AgLsb1": {"target": "AgLsb1", "experimental": "as §1"}, "AgLsb4": {"target": "AgLsb4", "experimental": "as §1"}, "AgMyo5": {"target": "AgMyo5", "experimental": "as §1"}, "AgNbp2": {"target": "AgNbp2", "experimental": "as §1"}, "AgRvs167": {"target": "AgRvs167", "experimental": "as §1"}, "AgSho1": {"target": "AgSho1", "experimental": "as §1"}, "AgSla1-D1-D2": {"target": "AgSla1-D1-D2", "experimental": "as §1"}, "AgSla1-D3": {"target": "AgSla1-D3", "experimental": "as §1"}, "CaAbp1-D1": {"target": "CaAbp1-D1", "experimental": "as §1"}, "CaAbp1-D2": {"target": "CaAbp1-D2", "experimental": "as §1"}, "CaBbc1": {"target": "CaBbc1", "experimental": "as §1"}, "CaBem1-D1": {"target": "CaBem1-D1", "experimental": "as §1"}, "CaBzz1-D1": {"target": "CaBzz1-D1", "experimental": "as §1"}, "CaBzz1-D2": {"target": "CaBzz1-D2", "experimental": "as §1"}, "CaCyk3": {"target": "CaCyk3", "experimental": "as §1"}, "CaFus1": {"target": "CaFus1", "experimental": "as §1"}, "CaHof1": {"target": "CaHof1", "experimental": "as §1"}, "CaHse1": {"target": "CaHse1", "experimental": "as §1"}, "CaLsb1": {"target": "CaLsb1", "experimental": "as §1"}, "CaLsb4": {"target": "CaLsb4", "experimental": "as §1"}, "CaMyo5": {"target": "CaMyo5", "experimental": "as §1"}}}
{"binder": "RRSKSLPITPKSIFN", "values": [{"measurement": "SPOT peptide array binding signal intensity", "setting": "AgAbp1", "result": 47}, {"measurement": "SPOT peptide array binding signal intensity", "setting": "AgBbc1", "result": 30.8}, {"measurement": "SPOT peptide array binding signal intensity", "setting": "AgBem1-D1", "result": 374}, {"measurement": "SPOT peptide array binding signal intensity", "setting": "AgBzz1-D1", "result": 59}, {"measurement": "SPOT peptide array binding signal intensity", "setting": "AgBzz1-D2", "result": 25}, {"measurement": "SPOT peptide array binding signal intensity", "setting": "AgCyk3", "result": 6.5}, {"measurement": "SPOT peptide array binding signal intensity", "setting": "AgFus1", "result": 79.5}, {"measurement": "SPOT peptide array binding signal intensity", "setting": "AgHof1", "result": 125}, {"measurement": "SPOT peptide array binding signal intensity", "setting": "AgHse1", "result": 306}, {"measurement": "SPOT peptide array binding signal intensity", "setting": "AgLsb1", "result": 1.5}, {"measurement": "SPOT peptide array binding signal intensity", "setting": "AgLsb4", "result": 78.5}, {"measurement": "SPOT peptide array binding signal intensity", "setting": "AgMyo5", "result": 0.5}, {"measurement": "SPOT peptide array binding signal intensity", "setting": "AgNbp2", "result": 27}, {"measurement": "SPOT peptide array binding signal intensity", "setting": "AgRvs167", "result": 0.667}, {"measurement": "SPOT peptide array binding signal intensity", "setting": "AgSho1", "result": 2230}, {"measurement": "SPOT peptide array binding signal intensity", "setting": "AgSla1-D1-D2", "result": 350}, {"measurement": "SPOT peptide array binding signal intensity", "setting": "AgSla1-D3", "result": "≤ 0"}, {"measurement": "SPOT peptide array binding signal intensity", "setting": "CaAbp1-D1", "result": 144}, {"measurement": "SPOT peptide array binding signal intensity", "setting": "CaAbp1-D2", "result": 310}, {"measurement": "SPOT peptide array binding signal intensity", "setting": "CaBbc1", "result": 103}, {"measurement": "SPOT peptide array binding signal intensity", "setting": "CaBem1-D1", "result": 55}, {"measurement": "SPOT peptide array binding signal intensity", "setting": "CaBzz1-D1", "result": 146}, {"measurement": "SPOT peptide array binding signal intensity", "setting": "CaBzz1-D2", "result": 61}, {"measurement": "SPOT peptide array binding signal intensity", "setting": "CaCyk3", "result": 13.5}, {"measurement": "SPOT peptide array binding signal intensity", "setting": "CaFus1", "result": 368}, {"measurement": "SPOT peptide array binding signal intensity", "setting": "CaHof1", "result": 1}, {"measurement": "SPOT peptide array binding signal intensity", "setting": "CaHse1", "result": 1}, {"measurement": "SPOT peptide array binding signal intensity", "setting": "CaLsb1", "result": 1}, {"measurement": "SPOT peptide array binding signal intensity", "setting": "CaLsb4", "result": 57}, {"measurement": "SPOT peptide array binding signal intensity", "setting": "CaMyo5", "result": 3}]}
